About 50,000 (12%) of roughly 420,000 compounds were called active. Roughly 26% stayed inconclusive and do not appear here. Calls follow the shape of the dose curve; as a rule, active = well fitted inhibition curve with a large enough effect; inconclusive = small, poorly fitted or top-dose-only effect; inactive = flat fitted curve, though single readings scatter. Only a selection was taken, and actives are over-represented in it overall.

Data on 62 compounds can be found in PubChem BioAssay AID686979 (National Center for Advancing Translational Sciences (NCATS), 2013).
% is scaled to controls: 0 for no effect and ±100 for the full control effect; potency is read from the fitted curve at half-maximal effect.

The nature of this test: qHTS for Inhibitors of human tyrosyl-DNA phosphodiesterase 1 (TDP1): qHTS in cells in presence of CPT. Also: nearly all actives have a fitted effect of over 55% in size. To be noted: chicken DT40 Tdp1-/-;hTDP1 cells + 20 nM CPT, ATP luminescence, 48 h; series mostly up to 46.2 µM; activity change, negative = growth inhibition: at the top concentration. In short, it runs like this:
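Cell growth measured by CellTiter-Glo luminescence after a minimum 48 h, 37 C compound exposure with 20 nM CPT in Tdp1-knockout DT40 cells stably expressing hTDP1, seeded 400/well; qHTS titration format.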
Regarding `CC1CN(/C=C/C(=O)C(F)(F)F)CC(C)O1` (configuration not stated), the “activity change, negative = growth inhibition” value was -1.96% (inactive).

For `CCCN(CC(=O)Nc1ccccc1C)C(=O)c1cc(=O)[nH]c2ccccc12`, the “activity change, negative = growth inhibition” value is 15.5% (inactive).

With `CCOC(=O)N1CCC(N2CCOc3ccc(CN4CCC(O)(c5cccnc5)CC4)cc3C2)CC1`, the “activity change, negative = growth inhibition” value was 7.91% (inactive). Still for that read-out and setting: with `N#C/C(=C(/O)COc1cccc2ccccc12)c1nc2ccccc2[nH]1` the figure was -5.59% (inactive); with `CCOc1ccc(NC(=O)c2ccc(NC(=O)C3CCCO3)cc2)cc1` (configuration not stated), 0.978% (inactive); with `Cc1cc(C)n(CCNC(=O)CC2C(=O)NCCN2Cc2ccc(C)o2)n1` (configuration not stated), 18% (inactive). Take `Cc1cc(Nc2ccc(N3CCOCC3)cc2)c2cccc(C)c2n1`: the “activity change, negative = growth inhibition” value is -17.3% (inactive). On the same count and under the same terms, with `CN(C)N=Nc1ccc2nc[nH]c2c1` the figure was -13.5% (inactive). Consider `Cc1cc(=O)oc2ccc(OCC(=O)O)cc12`, for which the “activity change, negative = growth inhibition” value was 2.43% (inactive).

On to `c1ccc2c(c1)CCc1snnc1-2`, for which the “activity change, negative = growth inhibition” value is 3.17% (inactive). Take `Cc1ccsc1C1C(C#N)=C(N)OC2=C1C(=O)CC(C)(C)C2` (configuration not stated): the “activity change, negative = growth inhibition” value is 4.55% (inactive). In the case of `C[C@H]1Cn2cnc(C(=O)N[C@H](C)c3ccccc3)c2C(=O)N1`, the “activity change, negative = growth inhibition” value is -2.86% (inactive).

Regarding `CCCCC(=O)Nc1nnc(S(=O)(=O)N(C)Cc2ccco2)s1`, the “activity change, negative = growth inhibition” value is -2.86% (inactive). Regarding `COC(=O)C[C@@H]1C=C[C@@H](NC(=O)c2cccnc2)[C@@H](CO)O1`, the “activity change, negative = growth inhibition” value was 2.13% (inactive).

Take `CC(C)(C)c1ccc(CCC2OCC(CN3CCOCC3)O2)cc1` (configuration not stated): the Potency is 20.6 µM (active).

As for `CCOC(=O)[C@]12CCCC=C1N(CCC1=CCCCC1)C(=O)[C@H](CC(=O)N1CCCCC1)C2`, the Potency was 7.31 µM (active).

`CCOC(=O)[C@]12CCCC=C1N(CCC1=CCCCC1)C(=O)[C@H](CC(=O)NCCCOC)C2`: the Potency was 14.6 µM (active). As to `CC1CCCN(S(=O)(=O)c2ccc(C(=O)Nc3nnc(-c4ccncc4)o3)cc2)C1` (configuration not stated), the Potency is 11.6 µM (active). `CCOC(=O)N1CCN(S(=O)(=O)c2ccc(-n3cnnn3)cc2)CC1`: the “activity change, negative = growth inhibition” value is -11.6% (inactive). Take `Cc1cc(S(=O)(=O)NC2CCCC2)ccc1-n1cnnn1`: the “activity change, negative = growth inhibition” value is -15.2% (inactive). Still for that read-out and setting: with `Cc1nnc(NC(=O)c2ccc3nccnc3c2)s1` the figure was -17.6% (inactive); with `CC(C)(O)CCC(O)[C@@](C)(O)C1CC[C@]2(O)C3=CC(=O)C4CC(O)C(O)C[C@]4(C)C3CC[C@]12C` (some centres not stated), 13.7% (inactive). In the case of `Cc1coc(C)c1C(=O)CC1(O)C(=O)N(C)c2ccc(Cl)cc21` (configuration not stated), the “activity change, negative = growth inhibition” value was 3.38% (inactive). For `Cc1cc(Cl)ccc1NC(=S)NCCCN1CCCC1=O`, the “activity change, negative = growth inhibition” value is 23.4% (inactive). On to `COc1ccc(S(=O)(=O)N2CCN(c3ccc(F)cc3)CC2)cc1-c1noc(C)n1`, for which the “activity change, negative = growth inhibition” value is 7.73% (inactive). Take `CN1C2CCC1CC(NC(=O)c1ccc([N+](=O)[O-])cc1)C2` (configuration not stated): the “activity change, negative = growth inhibition” value is -12.4% (inactive). Take `CCOc1cc2c(Cl)ncnc2c(OCC)c1OCC`: the “activity change, negative = growth inhibition” value is 1.52% (inactive).

With `Cc1onc(-c2ccccc2)c1-c1nnc(COC(=O)c2ccc(N(C)C)cc2)o1`, the Potency is 20.6 µM (active). With `Cc1cc(OCCCC(=O)NCCN2C(=O)S/C(=C\c3cccnc3)C2=O)ccc1Cl`, the Potency is 8.2 µM (active).

As to `O=C(NC1CCCC1)C(c1ccccn1)N(C(=O)c1csnn1)C1CCCC1` (configuration not stated), the “activity change, negative = growth inhibition” value was -23% (inactive). On the same count and under the same terms, with `Cc1csc(NC(=O)CSc2nc(=O)cc(N)n2-c2ccc(F)cc2)n1` the figure was 1.68% (inactive); with `O=C(CCc1ccccc1)NNC(=O)COc1ccc(Cl)cc1`, 7.55% (inactive).

For the compound `CC1=C(C(=O)N2CCOCC2)CC(CC(=O)NCCN2CCOCC2)C(=O)N1CCC1=CCCCC1` (configuration not stated), the “activity change, negative = growth inhibition” value is -24.6% (inactive). For `CCCNC(=O)C1(C)CCN1C(=O)Cc1ccc(-c2ccccc2)cc1` (configuration not stated), the Potency is 16.4 µM (active).

Turning to `CCOC(=O)c1sc(-c2cccc([N+](=O)[O-])c2)cc1N`, the “activity change, negative = growth inhibition” value is 0.456% (inactive). With `Cc1nc2sc3c(c2c(=O)n1NC(=O)CCl)CCCC3`, the “activity change, negative = growth inhibition” value is 17.3% (inactive). `CCn1cc(C(=O)OCC(=O)Nc2cc(C)cc(C)c2)c(=O)c2ccc(C)nc21`: the “activity change, negative = growth inhibition” value is -22.5% (inactive). Same read-out and setting: the result for `Clc1ccc(Nc2ncnc3c2nnn3Cc2ccccc2)cc1` reads -12.7% (inactive). For `O=C(NCCc1ccccn1)c1cc(-c2ccc(Cl)cc2)nc2ccccc12`, the Potency was 13 µM (active). Regarding `CC(=O)c1cccc(NC(=S)N2CCN(S(C)(=O)=O)CC2)c1`, the “activity change, negative = growth inhibition” value is 2.39% (inactive). In the case of `COC(=O)[C@]1(C)CCC[C@@]2(C)C3CC[C@]4(OC(C)=O)C[C@@]3(CCC21)CC4=NO` (some centres not stated), the Potency is 16.4 µM (active). As to `COc1cc(CNC(=O)c2cc3n(n2)CCCN(Cc2cccc(F)c2)C3=O)cc(OC)c1OC`, the Potency is 16.4 µM (active). As for `O=C(COc1cc2oc(=O)c3c(c2cc1Cl)CCC3)NCCCN1CCOCC1`, the “activity change, negative = growth inhibition” value is -7.82% (inactive). As for `CC1CCCCN1C(=O)Cn1c(=O)oc2cc(S(=O)(=O)N3CCCCC3)ccc21` (configuration not stated), the “activity change, negative = growth inhibition” value was -9.54% (inactive).

For the compound `CCCCOP(=O)(c1ccc(N(C)C)cc1)C(O)c1cc(OC)ccc1OC` (configuration not stated), the “activity change, negative = growth inhibition” value is -8.33% (inactive). On to `CNS(=O)(=O)c1ccc(N2CCCC2=O)c([N+](=O)[O-])c1`, for which the “activity change, negative = growth inhibition” value is 21.4% (inactive). Consider `CC(=O)N1CCN(C(=O)C2(NC(=O)Nc3ccc(C)cc3)CCCCC2)CC1`, for which the “activity change, negative = growth inhibition” value is 14.9% (inactive).

Turning to `CCOC(=O)C1CCN(CCC(=O)Nc2cccc(C)c2)CC1`, the “activity change, negative = growth inhibition” value was -5.96% (inactive). On the same count and under the same terms, with `CCOc1ccccc1C(=O)NC1(C(F)(F)F)C(=O)Nc2c1c(=O)[nH]c(=O)n2-c1ccc(F)cc1` (configuration not stated) the figure was 6.4% (inactive); with `COc1ccc(NS(=O)(=O)c2ccc(F)cc2F)cn1`, 5.59% (inactive); with `CC(C)(C)OC(=O)N1CCC(C(=O)NNC(=O)c2ccc(Cl)cc2Cl)CC1`, -11.4% (inactive). As for `COc1cc(OC)c(N2CC(C(=O)Nc3cc(Cl)ccc3N3CCOCC3)CC2=O)cc1Cl` (configuration not stated), the Potency is 3.66 µM (active). On to `N#Cc1cc([N+](=O)[O-])ccc1NCC1CCCO1` (configuration not stated), for which the “activity change, negative = growth inhibition” value was -1.48% (inactive). As for `COc1cccc(C(=O)NCCS(=O)(=O)NCC2CCCO2)c1` (configuration not stated), the “activity change, negative = growth inhibition” value is 1.27% (inactive). Same read-out and setting: with `CCOc1ccc(-c2nnc(-c3ccco3)o2)cc1` the figure was -12% (inactive); with `CC(=O)c1c(C)[nH]c(C(=O)CN2C(=O)NC(C)(C)C2=O)c1C`, -14.5% (inactive); with `COc1cccc(/C=C(/CC(=O)Nc2ccc(N3CCOCC3)cc2)c2nc3ccccc3s2)c1`, -5.64% (inactive). As for `CC(=O)Nc1ccc(NC(=O)C2CCCN2S(=O)(=O)c2cccc(C(F)(F)F)c2)cc1` (configuration not stated), the “activity change, negative = growth inhibition” value was -24.5% (inactive).

Regarding `COc1ccc(C(CNC(=O)c2ccc(OCc3cscn3)cc2)N2CCCC2)cc1` (configuration not stated), the “activity change, negative = growth inhibition” value was -10.8% (inactive).

`C[C@H]1CN([C@@H](C)CO)C(=O)CCCn2cc(nn2)CO[C@@H]1CN(C)S(=O)(=O)c1ccc(-c2ccccc2)cc1`: the “activity change, negative = growth inhibition” value was -26.9% (inactive). `O=C(C[C@@H]1C/C=C\CCC(=O)OC[C@@H]2CCCN2C1=O)NCCO`: the “activity change, negative = growth inhibition” value was 0.104% (inactive). With `COC(=O)c1sc(=S)n(-c2ccc(Cl)cc2)c1C`, the “activity change, negative = growth inhibition” value is -11.9% (inactive).
